PubChem BioAssay (NCI)
This is part of a sample that, as a whole, favours compounds with a hit. Of some 83,000 tested, about 20% had one in any assay.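 Assay: single dose, 48 h. Readout: percent growth (0 = no net growth; negative = cell death). Active: <10.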 A number with no mark means an inactive call. Active and inactive are the calls of the source.

What follows are molecules tested on DU-145 prostate (assay: NCI-60 one-dose screen, 48 h (100 = growth as untreated, 0 = no growth, -100 = all killed)). Conditions: 10 µM unless noted.
`CCC(C)(C)c1ccc(OCCCCN2CCN(c3ccncc3)CC2)cc1` gave a growth of 60.8%. Molecule `COc1ccc(C(=O)/C=C/c2ccc(Oc3nc(Nc4ccc(F)cc4)nc(N(C)C)n3)c(OC)c2)cc1` has a growth of 51.7%. `S=c1c2ccccc2nc2n1CCc1c-2[nH]c2ccccc12` showed a growth of 68.1%. In the case of `CCOC(=O)COc1c(OC)c(OC)cc2oc(-c3cccc(C(=O)Nc4ccc(Cl)cc4)c3)cc(=O)c12`, the growth is reported as 64%.

These molecules were tested on K-562 leukemia in the same assay as above. Conditions: 10 µM unless noted.
In the case of `C/C(=N\N=C1/C(=O)Nc2ccc(Cl)cc21)c1ccc2c(c1)Nc1ccccc1S2`, the growth is reported as 10%. `CCCSc1nc(NCCc2c[nH]c3ccccc23)c(C#N)c(-c2ccc(F)cc2)n1` was tested, and the growth was 27.7%. In the case of `COc1cc(C2CC(c3cc(OC)c(OC)c(OC)c3)=NN2C(C)=O)ccc1OCc1ccccc1` (centres undefined), the growth is reported as 18.6%. `Cc1cc2c(cc1Cl)C(=O)/C(=C/c1ccccc1)O2` was tested, and the growth was 9.17% (active). For `COc1ccc2[nH]cc(-c3nc(N)nnc3-c3cn(C)c4ncccc34)c2c1`, the growth was 21.6%. `Cc1ccc(C(=O)CSc2nc3ccc(F)cc3c(=O)n2-c2ccc(Cl)cc2)cc1` showed a growth of 88.8%. In the case of `CCCCSc1nc(NCCc2c[nH]c3ccccc23)c(C#N)c(-c2ccccc2)n1`, the growth is reported as 8.19% (active). `Cn1cc(-c2nc(N)nnc2-c2c[nH]c3ccc(Br)cc23)c2cccnc21` was tested, and the growth was 24.5%. `CN(C)CCOc1ccc(C(=O)C2[C@H](c3ccc(Cl)cc3)[C@@H](c3ccccc3)NC23C(=O)Nc2ccc(Br)cc23)cc1` (some centres undefined) was tested, and the growth was -32.3% (active). In the case of `CN1CCN(/C(=N\c2sc(-c3ccccc3)nc2-c2ccccc2)c2ccccc2)CC1`, the growth is reported as 17.8%. In the case of `CCCSc1nc(NCCc2c[nH]c3ccccc23)c(C#N)c(-c2ccccc2)n1`, the growth is reported as 25.2%. `CCN(CC)c1ccnc(CNCCSC(c2ccccc2)(c2ccccc2)c2ccc(OC)cc2)c1` was tested, and the growth was -23.6% (active). Molecule `COc1cc2oc(-c3cccc(C(=O)Nc4cccc([N+](=O)[O-])c4)c3)cc(=O)c2c(OC)c1OC` has a growth of 69.2%. `O=C(COc1ccc(NC(=O)Nc2ccc(Cl)c(Cl)c2)cc1)N=Nc1c(O)[nH]c2ccc([N+](=O)[O-])cc12` showed a growth of 25.1%. `COc1cc(-c2nc3cc(Cl)c(Cl)cc3[nH]2)ccc1OCc1nnc(-c2cccs2)o1` gave a growth of 54%. Work on `CCCCCCCCc1ccc(C(=O)Nc2ccc(C)cc2C(=O)O)cc1C` yielded a growth of 71.2%. With `CCOP(=O)(OCCCl)c1nc(-c2ccc(C)cc2)oc1NCc1ccccc1` (centres undefined) the growth was 50.3%. In the case of `NS(=O)(=O)c1ccc(N=Nc2c(O)n(CC(=O)Nc3ccccc3)c3ccccc23)cc1`, the growth is reported as 14.7%. In the case of `CC1(C)CC[C@]2(C(=O)Nc3ccccc3)CC[C@]3(C)C(=CCC4[C@@]5(C)C[C@@H](O)[C@H](O)[C@@](C)(CO)C5CC[C@]43C)C2C1` (some centres undefined), the growth is reported as 33.3%. `COc1ccccc1C(=O)NN1C(=O)/C(=C/C2=Cc3ccccc3OC2)SC1=S` gave a growth of 101%. With `COc1ccc(NC(=O)[C@H](CO)NC(=O)OC(C)(C)C)cc1C(=O)Nc1cccc(C2CC(=O)c3c(cc(OC)c(OC)c3OC)O2)c1` (some centres undefined) the growth was 28.4%. `COc1ccc(C2(SCCNCc3cc(N(C)C)ccn3)c3ccccc3C=Cc3ccccc32)cc1` was tested, and the growth was 2.08% (active). In the case of `COc1ccc2[nH]c(O)c(N=NC(=O)COc3ccc(NC(=O)Nc4ccccc4)cc3)c2c1`, the growth is reported as 46.3%. For `COc1cc(/C=C/C(=O)c2ccc(C)cc2)ccc1Oc1nc(Nc2ccc(F)cc2)nc(N(C)C)n1`, the growth was 26.8%. For `CCN(CC)CCOc1ccc(Nc2ncc3cc(-c4ccc(O)c(C#N)c4)c(=O)n(C)c3n2)cc1`, the growth was -47.5% (active). `CC(/C=C1\SC(=S)N(CCCC(=O)NC(CC(C)C)C(=O)O)C1=O)=C\c1ccccc1` (centres undefined) was tested, and the growth was 82.8%. `COc1cc2c(c(OC)c1OC)C(=O)CC(c1cccc(NC(=O)c3cc(N)ccc3Cl)c1)O2` (centres undefined) was tested, and the growth was 15.6%. For `CC(=O)OC[C@@]1(C)C2CC[C@]3(C)C(CC=C4C5CC(C)(C)CC[C@]5(C(=O)Nc5cccc(C)c5)CC[C@]43C)[C@@]2(C)C[C@@H](OC(C)=O)[C@@H]1OC(C)=O` (some centres undefined), the growth was 21.5%. `CCCCc1c(Nn2cnnn2)no[n+]1[O-]` showed a growth of 28.2%. With `CC(C)Sc1nc(NCCc2c[nH]c3ccccc23)c(C#N)c(-c2ccc(F)cc2)n1` the growth was 9.31% (active).
